Screening data from PubChem BioAssay.
Shown is part of a subset that was picked to be rich in hits.
ERAP1 inh: blocks human ERAP1 aminopeptidase activity; Q9NZ08; recombinant ERAP1, Leu-AMC fluorescence, 60 min; inhibition, % at 10.7 µM; 340,000 tested, 0.15% active;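 active means mean replicate inhibition of at least 30%, or all replicates individually reaching that 30% level; inactive means mean below 30% and not every replicate reaching it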;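 further: 0% = neutral control wells and 100% = L-leucinethiol positive control wells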
ERp5 inh: ERp5 (human) disulfide isomerase inhibition; Q15084; ERp5 insulin aggregation, absorbance 650 nm, 90 min; inhibition, % at 9.99 µM; 350,000 tested, 0.05% active;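 active means mean replicate inhibition above about 25%, with every replicate also reaching it, limit read from the data, passing the limit was not always enough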
PDI turbidity: PDI (human) enzyme inhibition; P07237; PDI insulin aggregation turbidity, A650, 90 min; inhibition, % at 10 µM; 350,000 tested, 0.052% active; AID 588391;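 active means mean inhibition across replicates of 30% or more, whatever share of single replicates reach that level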
HDAC3 inh: inhibitors of human histone deacetylase 3 | recombinant HDAC3, fluorogenic peptide/trypsin coupled, fluorescence | inhibition, % at 8.3 µM | 320,000 tested, 0.15% active; in the data active means inhibition above about 26%, passing the limit was not always enough
SIRT5 inh: inhibitors of human sirtuin-5 desuccinylase; Q9NXA8; Purified SirT5, succinyl-peptide AMC, trypsin-coupled fluorescence; inhibition, % at 15 µM; 330,000 tested, 1.1% active; AID 652115; in the data active means inhibition above about 15%
Target sequence (Q9NXA8 whole entry, looked up): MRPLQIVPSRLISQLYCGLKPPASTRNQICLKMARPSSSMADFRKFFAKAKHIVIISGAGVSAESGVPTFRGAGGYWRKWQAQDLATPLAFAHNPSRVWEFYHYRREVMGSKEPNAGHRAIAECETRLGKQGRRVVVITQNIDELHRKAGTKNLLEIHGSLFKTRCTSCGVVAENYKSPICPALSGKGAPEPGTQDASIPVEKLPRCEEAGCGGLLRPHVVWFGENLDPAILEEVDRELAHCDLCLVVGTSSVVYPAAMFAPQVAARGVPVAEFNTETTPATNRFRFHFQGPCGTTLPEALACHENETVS
Starred values were filed as active, the others as inactive; / = no result shown; ! = not confirmed by another sample.

SMILES	ERAP1 inh	ERp5 inh	PDI turbidity	HDAC3 inh	SIRT5 inh
C[C@@H]1CCCCO[C@@H](CN(C)C(=O)c2ccccc2)[C@@H](C)CN([C@@H](C)CO)C(=O)c2cc(NC(=O)c3ccccc3)ccc2O1	0	2	/	/	5
CCO[C@H]1OC(C(=O)O)=C[C@@H](C(C)(C)C)[C@@H]1CCCO	-4	1	-1	-2	23*
C[C@H]1CN([C@@H](C)CO)C(=O)Cc2cc(NC(=O)Cc3cn(C)c4ccccc34)ccc2O[C@H]1CN(C)Cc1ccc(C(=O)O)cc1	-2	7	/	/	-2
COc1ccc(NC(=O)N(C)C[C@H]2OCCCC[C@@H](C)Oc3ccc(NC(=O)Cc4ccccc4)cc3C(=O)N([C@H](C)CO)C[C@@H]2C)cc1	1	-1	/	/	19*
Cc1ccc(S(=O)(=O)N(C)C[C@@H]2Oc3c(NC(=O)c4cnccn4)cccc3C(=O)N([C@H](C)CO)C[C@@H]2C)cc1	2	2	/	/	-1
C[C@H](CO)N1C[C@H](C)[C@H](CN(C)S(=O)(=O)c2ccc(Cl)cc2)OCCCC[C@H](C)Oc2ccc(NC(=O)NC3CCCCC3)cc2C1=O	2	-5	/	/	7
Cc1c(C(=O)N(Cc2ccc(F)cc2)C2CCS(=O)(=O)C2)oc2ccccc12 (stereo not drawn)	0	0	8	-5	-1
CCOc1ccc(Br)cc1S(=O)(=O)Nc1cccc(S(=O)(=O)Nc2ccccc2C(=O)O)c1	-5	0	2	4	1
COc1cc(/C=C/C(=O)OCC(=O)c2ccc3c(c2)NC(=O)CO3)ccc1OC(F)F	37*	-8	-4	-6	-3
CC(C)C[C@H](NS(=O)(=O)c1ccc(F)cc1F)C(=O)N1CCC[C@H]1C(=O)NCc1ccccc1	1	8	/	/	23*
C[C@@H]1CCCCO[C@H](CN(C)Cc2ccccc2)[C@@H](C)CN([C@@H](C)CO)C(=O)c2cc(NC(=O)NC3CCCCC3)ccc2O1	-2	2	/	/	1
CC(=O)c1cn(CC(=O)Nc2cccc(C)c2C)c2ccccc12	6	3	3	-3	22*
Cn1c(=O)[nH]c(=O)c2c1[nH]c(=S)n2CCCc1ccccc1	14	1	3	/	-3
C[C@H](CO)N1C[C@H](C)[C@@H](CN(C)S(=O)(=O)c2ccc(Cl)cc2)Oc2c(NC(=O)Nc3ccc(C(F)(F)F)cc3)cccc2C1=O	/	4	/	/	-1
CSCCC(NS(=O)(=O)c1ccccc1F)C(=O)NNC(=O)c1csc(N2CCOCC2)n1 (stereo not drawn)	3	-4	-2	-15	17*
O=C(O)C1=C2C(=O)Nc3cccc(c32)C2(C1)C(=O)Nc1ccccc12 (stereo not drawn)	-1	-26	-4	/	35*
C[C@H]1CN([C@@H](C)CO)C(=O)c2cccc(NC(=O)NC3CCCCC3)c2O[C@H]1CN(C)Cc1ccc(C(=O)O)cc1	-3	-5	/	/	3
CCNS(=O)(=O)c1ccc(CCC(=O)N2CCN(C(=O)OCC)CC2)cc1	-2	-2	-2	-5	15*
CC1OC(OCC2OC(Oc3c(-c4ccc(O)cc4)oc4cc(O)cc(O)c4c3=O)C(O)C(O)C2O)C(O)C(O)C1O (stereo not drawn)	2	-1	/	3	6
CCc1noc(C)c1C(=O)OCC(=O)NCc1ccc(Cl)cc1	3	-7	9	6	18*
O=C(COc1ccc(Cl)cc1Cl)Nc1ccc(CN2CCOCC2)cc1	1	2	-1	2	0
O=S1(=O)CC(O)C(O)CS1 (stereo not drawn)	65*	3	/	/	/
COc1ccc(NC(=O)Nc2ccc3c(c2)C(=O)N([C@@H](C)CO)C[C@@H](C)[C@@H](CN(C)Cc2ccc(-c4ccccc4)cc2)O3)cc1	-4	-1	/	/	17*
CCCN1[C@@H]2c3ccc(-c4ccccc4)c(=O)n3C[C@@H]2[C@@H](CO)[C@@H]1C(=O)N1CCOCC1	-3	4	/	/	5
COc1cccc(-c2ccc([C@H]3[C@H]4CN(CC5CCOCC5)CCCCN4[C@H]3CO)cc2)c1	-1	-1	/	/	-1
SMILES	ERAP1 inh	ERp5 inh	PDI turbidity	HDAC3 inh	SIRT5 inh
O=C1CCC(C(=O)N2CCC(CO)CC2)CN1Cc1ccc(Cl)cc1 (stereo not drawn)	1	-1	-2	6	0
COC(=O)[C@@]12C[C@@H](CC(=O)NCCCN3CCCC3=O)C(=O)N(Cc3ccccc3)C1=CCC(C)(C)C2	7	-1	/	/	-1
O=C(C[C@H]1CC[C@@H]2[C@H](COC[C@@H](O)CN2Cc2ccc3c(c2)OCO3)O1)Nc1ccc(-c2ccccc2)cc1	-1	-3	/	/	4
O=c1ccn(Cc2ccccc2)c2ccccc12	-1	7	-7	6	36*
C[C@H](NC(=O)C[C@H]1CC[C@H]2[C@@H](COC[C@@H](O)CN2Cc2ccc(C(F)(F)F)cc2)O1)c1ccccc1	-1	6	/	/	9
COc1ccc(N2C(=O)CC(N(CCc3ccccc3)C(=O)/C=C/C(=O)O)C2=O)cc1 (stereo not drawn)	-6	3	6	-6	-6
COc1cc(C(=O)NCC2(N(C)C)CCCCC2)ccc1OCc1ccccc1	-4	-1	-11	1	65*
CC(=O)N(C)C[C@H]1Oc2ncc(C#CCC3CCCC3)cc2C(=O)N([C@@H](C)CO)C[C@H]1C	-3	-5	/	/	19*
NC(=S)N=Nc1c(O)[nH]c2ccc(F)cc12	-1	1	3	-2	-7
Cc1noc(C)c1NC(=O)N(C)C[C@@H]1Oc2ccc(NS(=O)(=O)c3cccs3)cc2C(=O)N([C@@H](C)CO)C[C@H]1C	0	1	/	/	-3
Cc1cccc(NC(=O)N2CCCC(CNC(=O)c3ccccc3Cl)C2)c1C (stereo not drawn)	4	-1	-4	-1	31*
CC(C)NC(=O)N(C)C[C@H]1Oc2cc(C#CC3CC3)ccc2S(=O)(=O)N([C@H](C)CO)C[C@@H]1C	-5	-6	/	/	0
O=C(CCCl)Nc1nnc(SCC(=O)NC2CCCC2)s1	2	2	-2	0	60*
C[C@H](NC(=O)C[C@@H]1C=C[C@@H](NC(=O)CN2CCOCC2)[C@@H](CO)O1)c1ccccc1	10	2	/	/	27*!
Cc1c2cc(O)c(=O)cc-2oc2cc(O)c(O)cc12	0	-4	-6	-1	29*
C[C@@H]1CN([C@H](C)CO)C(=O)c2c(c3ccccc3n2C)-c2ccccc2CO[C@@H]1CN(C)C(=O)c1cc(Cl)cc(Cl)c1	0	7	/	/	19*
COc1ccccc1C#Cc1ccc([C@@H]2[C@@H](C#N)N(C(=O)C3CCCCC3)[C@H]2CO)cc1	-1	-3	/	/	0
COC(=O)C(C)Sc1n[nH]c(=S)s1 (stereo not drawn)	/	/	-3	31*	/
CNCCCNC(=O)c1ccc(/C=N/O)nc1	0	2	0	1	0
CC(=O)OCCCCCCCCCCC[N+]1(C)CCCCC1	88*	-5	5	6	-3
O=C(C[C@@H]1CC[C@@H]2[C@H](COC[C@H](O)CN2Cc2ccc3c(c2)OCO3)O1)Nc1ccc(-c2ccccc2)cc1	1	-4	/	/	15*
N=c1c2c(ncn1Cc1ccco1)Oc1cc(O)ccc1C2c1ccccc1 (stereo not drawn)	/	-3	6	1	-4
Cc1noc(C)c1C(=O)N(C)C[C@@H]1OCc2ccccc2-c2c(n(C)c3ccccc23)C(=O)N([C@H](C)CO)C[C@H]1C	-4	-1	-2	/	17*
